Compound activity from PubChem.
PINK1 expr mod = changes PINK1 expression; Potency, µM (series often up to 76.6 µM), usual class: activators; 410,000 compounds, 0.2% hits; PINK1 immunofluorescence, high-content cytometry, 24 h; active means well fitted activation curve with a large enough effect; inconclusive means small, poorly fitted or top-dose-only effect; cell line not stated here; further: nearly all actives have a fitted effect of over 65% in size
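Stable cell line treated 24 h with compounds at 5 concentrations (CCCP controls), then fixed and immunostained for PINK1 plus nuclear and cell stains; PINK1 immunofluorescence quantified by laser-scanning microplate cytometry.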
KB-V1 MDR tox = KB-V1 MDR subline cytotoxicity; KB-V1 MDR cells viability, CellTiter-Glo, 72 h; 400,000 compounds, 3.4% hits; Potency, µM (doses to about 46.1 µM), usual class: cytotoxic; AID 1347076; further: nearly all actives have a fitted effect of over 60% in size
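KB-V1, DMEM (no phenol red) + 10% FBS; cpd pin-transferred, titration series; 72 h, 37 degrees C; CellTiter-Glo, luminescence. Data normalized, curve-fit.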
SW480 rerep = induces DNA re-replication in SW480 colon adenocarcinoma cells; SW480 DNA re-replication, Hoechst DNA content imaging, 48 h; Potency, µM (titrated, usually from 46.1 µM), hits mostly activators; 340,000 compounds, 1.8% hits; further: nearly all actives have a fitted effect of over 55% in size
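Quantitative HTS format with DMSO vehicle controls; 48 hr drug incubation at 37 C, then 40 min Hoechst staining and scanning imager measurement at 405 nm excitation.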
KB-3-1 tox = kills parental KB-3-1 adenocarcinoma cells | KB-3-1 viability, CellTiter-Glo ATP luminescence, 72 h | Potency, µM (highest dose often 46.1 µM), actives largely listed as cytotoxic | 400,000 compounds, 1.4% hits | AID 1347075; further: nearly all actives have a fitted effect of over 60% in size
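Here the drug-naive KB-3-1 line serves as comparator for MDR sub-line selectivity; cells received compound titrations, 72 h at 37 °C, then CellTiter-Glo readout.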
MCF10A rereplic = induces DNA re-replication in MCF 10a normal breast cells; Potency, µM (highest dose often 46.1 µM), usual class: activators; 350,000 compounds, 2.9% hits; AID 624296; MCF 10A DNA re-replication, Hoechst nuclear intensity, 48 h; further: nearly all actives have a fitted effect of over 50% in size
Each line names hits and unclear results; the compound was inactive in the other large screens. Only some compounds are listed: those with a hit (about 6.7% of all), similar ones and a draw of the others. Unless noted, the call rests on the fitted dose curve; in most records, active means well fitted curve in the direction sought with a large enough effect; inconclusive means small, poorly fitted or top-dose-only effect, or another doubt; inactive means no such curve, though single readings can be large; an effect the other way counts as inactive or inconclusive.

CC(C)(CNC(=O)c1cnn(-c2nccc(-c3ccccc3F)n2)c1C1CC1)N1CCOCC1	none (no result: KB-V1 MDR tox, SW480 rerep, KB-3-1 tox, MCF10A rereplic)
CCN(CC)C(=O)c1ccc(-c2nnc(Nc3ccc(O)cc3)c3ccccc23)cc1	none
CN(C)CCCN(C(=O)c1ccc(C(=O)c2ccccc2)cc1)c1nc2cc3c(cc2s1)OCO3	KB-V1 MDR tox 21µM, SW480 rerep inconclusive, KB-3-1 tox inconclusive, MCF10A rereplic inconclusive
Cc1ccc(NC(=O)c2cccc(NC(=O)CC3SC(N4CCCCC4)=NC3=O)c2)nc1 (configuration not stated)	KB-3-1 tox inconclusive
Cc1ccc(C(CC(=O)Nc2ccc(F)c(Cl)c2)N2Cc3ccccc3C2=O)cc1 (configuration not stated)	none (no result: SW480 rerep, MCF10A rereplic)
Cc1c(C)n(Cc2ccccc2)c2ccc(C(=O)OCCCN(C)C)cc12	KB-V1 MDR tox inconclusive, SW480 rerep inconclusive, KB-3-1 tox inconclusive, MCF10A rereplic 20.6µM
COc1ccc(NC(=O)Cc2c(F)cccc2Cl)cc1	none
CCc1ccc(NC(=O)Cn2cnc3sc(C)c(S(=O)(=O)N4CCC(C)CC4)c3c2=O)cc1	none (no result: SW480 rerep, MCF10A rereplic)
O=C(COC(=O)c1ccc([N+](=O)[O-])o1)NC1CCCc2ccccc21 (configuration not stated)	MCF10A rereplic inconclusive (no result: KB-V1 MDR tox, KB-3-1 tox)
Cc1cc2[nH]c(=O)c(=O)[nH]c2cc1S(=O)(=O)N1CCN(c2cccc(C(F)(F)F)c2)CC1	MCF10A rereplic 16µM
CC(CCc1ccccc1)NC(=O)c1ccc(NC(=O)c2cccc(Br)c2)cc1 (configuration not stated)	PINK1 expr mod inconclusive, KB-V1 MDR tox 2.06µM, SW480 rerep inconclusive, MCF10A rereplic 18.4µM
O=C(c1cc(-c2cccs2)nc2ccccc12)N1CCN(c2ccccc2)CC1	KB-V1 MDR tox inconclusive, SW480 rerep inconclusive, KB-3-1 tox inconclusive, MCF10A rereplic inconclusive
CCOC(=O)c1ccc(NC(=O)CCNC(=O)c2ccc([N+](=O)[O-])cc2)cc1	KB-V1 MDR tox 15µM
Cc1oc(-c2cc(Cl)cc(Cl)c2)cc1C(=O)NCCc1ccccc1	KB-V1 MDR tox inconclusive, MCF10A rereplic 15µM
CC(=O)c1ccc(N2CCN(C(=O)COc3ccc4c(c3)CCC4)CC2)cc1	none
O=C(c1ccc([N+](=O)[O-])o1)N1CCN(c2nc3c(F)cc(F)cc3s2)CC1	KB-V1 MDR tox inconclusive, SW480 rerep inconclusive, MCF10A rereplic inconclusive
COC(=O)c1ccccc1NC(=O)CSc1nc(C)cc(C)n1	none
CCOC(=O)c1sc(Nc2nc3c(F)cccc3s2)cc1C	SW480 rerep inconclusive, MCF10A rereplic 21µM
COc1ccc(C2c3c(oc4ccccc4c3=O)C(=O)N2CC2CCCO2)cc1 (configuration not stated)	KB-V1 MDR tox inconclusive, SW480 rerep inconclusive (no result: PINK1 expr mod)
CCOc1ccc(C(=O)N/N=C(\c2ccccc2)c2ccccn2)cc1	SW480 rerep 8.2µM, KB-3-1 tox inconclusive
COc1ccc(CNC(=O)c2ccc3c(=O)n(-c4ccccc4)c(=O)[nH]c3c2)cc1	none
COc1ccccc1C(c1nnnn1CCc1ccccc1)N1CCN(c2ccccc2)CC1 (configuration not stated)	none
Cc1cc2c(c(C)nn2-c2ccccc2)c(=O)o1	MCF10A rereplic inconclusive
COc1ccc(-c2nc3c(c(=O)[nH]c(=O)n3Cc3ccccc3)n2Cc2ccccc2)cc1	KB-V1 MDR tox 3.7µM, KB-3-1 tox inconclusive, MCF10A rereplic inconclusive
CN(C(=O)c1ccccc1C(=O)OCC(=O)Nc1cccc(Br)c1)c1ccccc1	none
Cc1c(C(=O)N2CCN(c3ccccc3)CC2)sc2ncnc(N3CCN(c4ccccn4)CC3)c12	KB-V1 MDR tox inconclusive
CC(=O)N1CCN(c2ccc(NCc3ccco3)cc2)CC1	none
CC1CCCCN1CCNC(=O)c1ccc2c(=O)n(Cc3ccc(Cl)cc3)c(=S)[nH]c2c1 (configuration not stated)	SW480 rerep inconclusive, MCF10A rereplic 7.31µM
COc1ccc(C)cc1NC(=O)Nc1ccc2c(c1)CCC2	MCF10A rereplic 23µM
COc1ccc(CNC(=O)c2sc(=O)n(Cc3ccc(S(=O)(=O)N(C)C)cc3)c2C)cc1	KB-V1 MDR tox inconclusive, KB-3-1 tox inconclusive (no result: SW480 rerep, MCF10A rereplic)
Cc1c(Cl)c(C(=O)NC2C3CC4CC(C3)CC2C4)nn1C (configuration not stated)	KB-V1 MDR tox 15µM
Cc1ccc(-c2noc(CCC(=O)N3CCN(c4cc(C)ccc4C)CC3)n2)cc1	MCF10A rereplic 20.6µM
CC(NC(=O)c1cc(-c2ccc(Cl)cc2)on1)c1ccccc1 (configuration not stated)	KB-3-1 tox inconclusive (no result: SW480 rerep, MCF10A rereplic)
CCOC(=O)CSC1=NC(=O)/C(=C/c2ccc(OC)cc2)S1	KB-V1 MDR tox inconclusive, SW480 rerep inconclusive, KB-3-1 tox 12µM, MCF10A rereplic 5.8µM
O=C(C1CCN(S(=O)(=O)c2ccccc2F)CC1)N1CCN(Cc2ccc3c(c2)OCO3)CC1	KB-V1 MDR tox inconclusive, SW480 rerep inconclusive, MCF10A rereplic inconclusive
O=C(NCC(c1cccs1)N1CCOCC1)c1ccc(Br)o1 (configuration not stated)	KB-V1 MDR tox inconclusive, SW480 rerep 8.2µM, KB-3-1 tox inconclusive, MCF10A rereplic inconclusive
COc1cc(OC)cc(C(=O)NCC(=O)Nc2ccc(C)c(Cl)c2)c1	none
COc1cccc(C2C3=C(N=c4s/c(=C\c5ccc(O)cc5)c(=O)n42)c2ccccc2CC3)c1OC (configuration not stated)	none
CC1CC(=O)Nc2ccccc2N1C(=O)CSc1ncnc2sccc12 (configuration not stated)	KB-V1 MDR tox inconclusive
O=c1c2ccccc2nc(/C=C/c2cc(Br)ccc2O)n1CCCO	KB-V1 MDR tox inconclusive, SW480 rerep inconclusive, KB-3-1 tox 20.6µM, MCF10A rereplic inconclusive
Cc1nonc1NC(=O)CSc1nc2cc(Cl)ccc2c2c1CCCC2	PINK1 expr mod inconclusive, MCF10A rereplic inconclusive
COc1ccc(C(CNC(=O)CSc2ccc(Br)cc2)N2CCOCC2)cc1 (configuration not stated)	none
OC(COC(c1ccc(F)cc1)c1ccc(F)cc1)CN1CCc2ccccc2C1 (configuration not stated)	KB-V1 MDR tox 16.4µM, SW480 rerep inconclusive, MCF10A rereplic inconclusive
COc1ccccc1C(=O)Nc1nnc(S(=O)(=O)N(C)Cc2ccccc2)s1	SW480 rerep inconclusive, MCF10A rereplic inconclusive
CC(=O)Oc1ccccc1C(=O)Nc1ccccc1	MCF10A rereplic inconclusive
CC(=O)OCC(=O)[C@H]1CC[C@H]2[C@@H]3CCC4=CC(=O)CC[C@]4(C)[C@H]3CC[C@]12C	KB-V1 MDR tox 15µM, KB-3-1 tox inconclusive
Cc1ccc(C)c(NS(=O)(=O)c2ccc3c(c2)NC(=O)CCS3)c1	none
CC(=O)C12CCCCC1CC1[C@@H]3CC(C)C4=CC(=O)CC[C@]4(C)C3CC[C@@]12C (some centres not stated)	PINK1 expr mod 15.8µM, KB-V1 MDR tox inconclusive, KB-3-1 tox inconclusive, MCF10A rereplic inconclusive
O=C(CC1(O)C(=O)N(Cc2cccc3ccccc23)c2ccccc21)c1cccnc1 (configuration not stated)	KB-V1 MDR tox 21µM, SW480 rerep inconclusive, KB-3-1 tox 21µM, MCF10A rereplic inconclusive
COc1cccc(CN(C)CC(=O)NC(=O)NCc2ccccc2)c1	KB-V1 MDR tox 21µM
COc1ccc(-c2cc(C(=O)N3CCN(c4ncccn4)CC3)c3ccccc3n2)cc1OC	SW480 rerep 8.2µM
O=C(NCc1ccco1)c1sc(=S)n2c1[nH]c(=O)c1ccccc12	PINK1 expr mod inconclusive, KB-V1 MDR tox 21µM, KB-3-1 tox inconclusive, MCF10A rereplic inconclusive
